Assay [1] addresses Bile acid receptor (Homo sapiens) (UniProt Q96RI1). In words: ATG_IR1_CIS: Attagene CIS-FACTORIAL HepG2 Assay for human Nuclear Receptor Subfamily 1 Group H Member 4 (NR1H4), IR1 submotif (AID 2282946). The settings on record: IR1 reporter transcription, actives raise or lower the signal. The procedure, abridged: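 Transient MRTU transfection, HepG2; 24 h dosing; RNA → RT-PCR → 6-FAM primer extension → HpaI digest → capillary electrophoresis fluorescence. Gain/loss of signal fitted relative to DMSO.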

The nature of assay [2]: ATG_ISRE_CIS: Attagene CIS-FACTORIAL HepG2 Assay for human Interferon Regulatory Factor 1 (IRF1) binding to an Interferon-Stimulated Response Element (ISRE) (AID 2282948). Particulars: HepG2 ISRE cis-reporter (Attagene), mRNA transcription readout; actives raise or lower the signal. The procedure, abridged: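 Quantitation relies on labelled RT-PCR fragments separated by capillary electrophoresis. Human HepG2 cells bearing cis-promoter reporter constructs were treated 24 h; DMSO served as baseline for bidirectional fitting.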

Assay [3] in a line: ATG_M_32_CIS: Attagene CIS-FACTORIAL HepG2 Assay for M32 Transcription Factor (Internal Marker) (AID 2282949).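 Note: background control marker of the multiplexed CIS panel rather than a real target.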 Particulars: HepG2 Attagene cis-factorial M32 reporter, mRNA; actives raise or lower the signal. The procedure, abridged: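 Following 24 h chemical exposure of HepG2 cells transiently expressing cis-promoter reporter constructs, reporter transcript levels were determined by RT-PCR with fluorescent labelling and capillary electrophoresis, then fitted bidirectionally against DMSO.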

A short description of assay [4]: ATG_M_06_CIS: Attagene CIS-FACTORIAL HepG2 Assay for M06 Transcription Factor (Internal Marker) (AID 2282950). Particulars: HepG2 Attagene CIS-FACTORIAL M06 internal marker reporter; actives raise or lower the signal. Put shortly:
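Terse: HepG2, transient MRTU transfection (FuGene 6), 24 h dosing; total RNA, oligo(dT) RT, PCR, FAM label, HpaI cut, capillary electrophoresis; bidirectional fit vs DMSO baseline; background-control endpoint.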

Assay [5] concerns the target Hypoxia-inducible factor 1-alpha (Homo sapiens) (UniProt Q16665). In words: ATG_HIF1a_CIS: Attagene CIS-FACTORIAL HepG2 Assay for human Hypoxia Inducible Factor 1 (HIF1A) (AID 2282951). Particulars: HepG2 Attagene cis-factorial HIF1a reporter transcription; actives raise or lower the signal. The procedure, abridged: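 HepG2, transient cis-reporter library, 24 h dosing. RNA → RT (oligo dT) → PCR → 6-FAM primer extension → HpaI → CE. Bidirectional curve fit vs DMSO.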

Assay [6] concerns the target Hepatocyte nuclear factor 6 (Homo sapiens) (UniProt Q9UBC0). In words: ATG_HNF6_CIS: Attagene CIS-FACTORIAL HepG2 Assay for human Hepatocyte Nuclear Factor 6 (HNF6) (AID 2282952). The settings on record: HepG2 Attagene cis-factorial HNF6 reporter transcription; actives raise or lower the signal. The procedure, abridged: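 Multiplexed mRNA reporter assay in transfected HepG2; 24 h dosing; RT-PCR plus capillary electrophoresis fluorescence; DMSO-referenced bidirectional curve fitting.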

Assay [7] addresses Heat shock factor protein 1 (Homo sapiens) (UniProt Q00613). In words: ATG_HSE_CIS: Attagene CIS-FACTORIAL HepG2 Assay for human Heat Shock Transcription Factor 1 (HSE) (AID 2282953). The settings on record: HepG2 HSE cis-reporter, Attagene RNA transcription; actives raise or lower the signal. The procedure, abridged:
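Read-out: fluorescence of reporter-specific RT-PCR fragments separated by capillary electrophoresis. HepG2 carrying transfected cis-element reporter units; 24 h dosing; activity fitted in both directions relative to DMSO baseline.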

A short description of assay [8]: ATG_MRE_CIS: Attagene CIS-FACTORIAL HepG2 Assay for human Metal Responsive Element (MRE) (AID 2282954). The settings on record: HepG2 MRE cis-reporter transcription, Attagene multiplex; actives raise or lower the signal. The procedure, abridged: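 HepG2 cells transiently transfected with multiple cis-element reporter units measure endogenous MTF1-driven transcription. After 24 h compound exposure, reporter mRNA is quantified by RT-PCR with 6-FAM labelling, HpaI digestion and capillary electrophoresis; bidirectional fits versus DMSO.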

The nature of assay [9]: ATG_PBREM_CIS: Attagene CIS-FACTORIAL HepG2 Assay for human Phenobarbital-responsive Enhancer Module (PBREM) (AID 2282955). Particulars: HepG2 PBREM cis-reporter, Attagene multiplexed transcription; actives raise or lower the signal. The procedure, abridged: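 HepG2, transient MRTU transfection, 24 h dosing; RNA → oligo(dT) RT → PCR → 6-FAM extension → HpaI → CE. Bidirectional fit vs DMSO.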

Assay [10] concerns the target Paired box protein Pax-6 (Homo sapiens) (UniProt P26367). In words: ATG_Pax6_CIS: Attagene CIS-FACTORIAL HepG2 Assay for human Paired Box 6 (PAX6) (AID 2282956). The settings on record: HepG2 CIS-FACTORIAL PAX6 reporter transcription, RNA readout; actives raise or lower the signal. Put shortly:
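After twenty-four hours of chemical exposure, transfected HepG2 cells are harvested for RNA. Cis-promoter reporter transcripts are amplified, fluorescently labelled and sized by capillary electrophoresis, with gain and loss of signal scored against DMSO.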

Assay [11] in a line: ATG_PXRE_CIS: Attagene CIS-FACTORIAL HepG2 Assay for human Pregnane X Receptor Element (PXRE) (AID 2282957). Particulars: HepG2 Attagene CIS-FACTORIAL PXRE reporter, mRNA; actives raise or lower the signal. Put shortly:
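Cells: HepG2, transiently transfected reporter units under cis promoter control. Exposure: 24 h. Detection: reporter mRNA via RT-PCR/CE fluorescence; bidirectional fitting, DMSO-referenced.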

A short description of assay [12]: ATG_PPRE_CIS: Attagene CIS-FACTORIAL HepG2 Assay for human Peroxisome Proliferator-activated Response Element (PPRE) (AID 2282958). The settings on record: HepG2 PPRE cis-element reporter, Attagene transcription factor profiling; actives raise or lower the signal. The procedure, abridged:
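Transcript-level reporter induction in transfected HepG2 cells after 24 h chemical exposure, quantified by fluorescence from RT-PCR products separated by capillary electrophoresis.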

Assay [13] is described as follows: ATG_RORE_CIS: Attagene CIS-FACTORIAL HepG2 Assay for human RAR-related Orphan Receptor Element (RORE) (AID 2282959). The settings on record: HepG2 Attagene cis-factorial RORE reporter, mRNA; actives raise or lower the signal. The procedure, abridged:
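Multiplexed reporter assay measuring mRNA induction from a cis promoter element in transiently transfected HepG2 cells after 24 h treatment. Detection via RT-PCR and capillary electrophoresis fluorescence; DMSO serves as baseline.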

The target in assay [14] is Transcription factor Sp1 (Homo sapiens) (UniProt P08047). In words: ATG_Sp1_CIS: Attagene CIS-FACTORIAL HepG2 Assay for human Specificity Protein 1 (Sp1) (AID 2282961). The settings on record: HepG2 Sp1 cis-reporter transcription, actives raise or lower the signal. Put shortly: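 Measures mRNA induction of an Sp1-linked reporter in HepG2 cells 24 h post-dosing. Multiplexed reporters read by RT-PCR and capillary electrophoresis; DMSO serves as negative control and baseline.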
Chain of Transcription factor Sp1 (Homo sapiens) (P08047 whole entry, looked up): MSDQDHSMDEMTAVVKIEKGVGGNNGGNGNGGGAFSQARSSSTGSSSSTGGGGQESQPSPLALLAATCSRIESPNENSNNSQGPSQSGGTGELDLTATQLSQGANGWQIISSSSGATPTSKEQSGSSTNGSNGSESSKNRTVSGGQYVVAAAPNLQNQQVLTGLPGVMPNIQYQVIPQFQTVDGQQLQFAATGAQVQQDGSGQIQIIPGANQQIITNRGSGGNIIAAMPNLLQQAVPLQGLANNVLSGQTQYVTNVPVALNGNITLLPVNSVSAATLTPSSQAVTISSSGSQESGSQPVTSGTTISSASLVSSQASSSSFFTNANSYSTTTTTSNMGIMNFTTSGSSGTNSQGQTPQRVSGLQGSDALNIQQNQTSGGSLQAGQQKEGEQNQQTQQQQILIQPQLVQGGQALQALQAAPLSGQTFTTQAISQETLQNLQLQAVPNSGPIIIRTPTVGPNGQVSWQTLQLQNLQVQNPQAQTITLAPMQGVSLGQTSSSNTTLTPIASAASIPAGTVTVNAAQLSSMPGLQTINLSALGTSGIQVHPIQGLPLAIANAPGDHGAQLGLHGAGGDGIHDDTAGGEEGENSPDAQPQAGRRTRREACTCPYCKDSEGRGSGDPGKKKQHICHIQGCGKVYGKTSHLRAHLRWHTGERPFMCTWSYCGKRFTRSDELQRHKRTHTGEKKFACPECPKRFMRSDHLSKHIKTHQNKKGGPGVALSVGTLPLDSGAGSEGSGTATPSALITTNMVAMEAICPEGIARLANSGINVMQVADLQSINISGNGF

A short description of assay [15]: ATG_SREBP_CIS: Attagene CIS-FACTORIAL HepG2 Assay for human Sterol Regulatory Element Binding (SREBP) (AID 2282962). The settings on record: HepG2 Attagene cis-factorial SREBP reporter, mRNA; actives raise or lower the signal. The procedure, abridged:
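Twenty-four hours after chemical dosing of transfected HepG2 cultures, reporter RNA was converted to cDNA, amplified, end-labelled with 6-FAM and resolved by capillary electrophoresis. Responses were fitted relative to DMSO.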

Assay [16] has as its target Signal transducer and activator of transcription 3 (Homo sapiens) (UniProt P40763). In words: ATG_STAT3_CIS: Attagene CIS-FACTORIAL HepG2 Assay for human Signal Transducer and Activator of Transcription 3 (STAT3) (AID 2282963). Particulars: HepG2, Attagene cis-factorial STAT3 reporter transcription; actives raise or lower the signal. The procedure, abridged:
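HepG2 cells transiently transfected with cis-element-driven multiple reporter transcription units; after 24 h chemical exposure, reporter mRNA measured by RT-PCR, 6-FAM primer-extension labelling, HpaI digestion and capillary electrophoresis. Bidirectional fitting versus DMSO baseline.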

The nature of assay [17]: ATG_TA_CIS: Attagene CIS-FACTORIAL HepG2 Assay for human TA Basal Promoter (AID 2282964). The settings on record: HepG2 Attagene CIS-factorial TA basal promoter reporter; actives raise or lower the signal. The procedure, abridged:
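Transfected HepG2, 24 h compound exposure; RNA → RT-PCR → FAM primer extension → HpaI cut → CE fluorescence. Gain/loss-of-signal fitted against DMSO negative control. Background-control readout.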

Assay [18] is described as follows: ATG_TCF_b_cat_CIS: Attagene CIS-FACTORIAL HepG2 Assay for human T-Cell-Factor with beta-catenin (TCF/b-cat) (AID 2282965). The settings on record: HepG2 TCF/beta-catenin cis-reporter transcription, actives raise or lower the signal. Put shortly:
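HepG2 cells transiently transfected with multiple cis-promoter-regulated reporter transcription units, so endogenous transcription factor activity is measured. Reporter mRNA read 24 hours after dosing by RT-PCR, fluorescent labelling and capillary electrophoresis; bidirectional fitting against DMSO.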

Assay [19] in a line: ATG_Sox_CIS: Attagene CIS-FACTORIAL HepG2 Assay for human SRY-box transcription factor (SOX) (AID 2282960). Particulars: HepG2 Attagene cis-factorial SOX reporter, mRNA; actives raise or lower the signal. The procedure, abridged:
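Cells were transfected with reporter constructs under cis-regulatory promoters, then exposed to chemicals for 24 h. Reporter transcripts were quantified by fluorescence after RT-PCR and capillary electrophoresis; activity was fitted in both directions against DMSO.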

Assay [20] is described as follows: ATG_GRE_CIS: Attagene CIS-FACTORIAL HepG2 Assay for human Glucocorticoid Response Elements (GRE) (AID 2282947). Particulars: HepG2 GRE cis-reporter, Attagene multiplex mRNA; actives raise or lower the signal. The procedure, abridged:
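HepG2 cells transiently transfected with multiple cis-promoter reporter units measure endogenous TF activity; 24 h compound exposure. Reporter mRNA quantified by RT-PCR, FAM labelling, HpaI digestion and capillary electrophoresis; bidirectional fit vs DMSO baseline.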

SMILES strings stand for the structures. Activity calls are given as the source filed them. Rule for the calls: active = hit-call score of the fitted dose curve at least 0.9, where 1 is the maximum; inactive = score below 0.9.

Chain of Hypoxia-inducible factor 1-alpha (Homo sapiens) (Q16665 whole entry, looked up): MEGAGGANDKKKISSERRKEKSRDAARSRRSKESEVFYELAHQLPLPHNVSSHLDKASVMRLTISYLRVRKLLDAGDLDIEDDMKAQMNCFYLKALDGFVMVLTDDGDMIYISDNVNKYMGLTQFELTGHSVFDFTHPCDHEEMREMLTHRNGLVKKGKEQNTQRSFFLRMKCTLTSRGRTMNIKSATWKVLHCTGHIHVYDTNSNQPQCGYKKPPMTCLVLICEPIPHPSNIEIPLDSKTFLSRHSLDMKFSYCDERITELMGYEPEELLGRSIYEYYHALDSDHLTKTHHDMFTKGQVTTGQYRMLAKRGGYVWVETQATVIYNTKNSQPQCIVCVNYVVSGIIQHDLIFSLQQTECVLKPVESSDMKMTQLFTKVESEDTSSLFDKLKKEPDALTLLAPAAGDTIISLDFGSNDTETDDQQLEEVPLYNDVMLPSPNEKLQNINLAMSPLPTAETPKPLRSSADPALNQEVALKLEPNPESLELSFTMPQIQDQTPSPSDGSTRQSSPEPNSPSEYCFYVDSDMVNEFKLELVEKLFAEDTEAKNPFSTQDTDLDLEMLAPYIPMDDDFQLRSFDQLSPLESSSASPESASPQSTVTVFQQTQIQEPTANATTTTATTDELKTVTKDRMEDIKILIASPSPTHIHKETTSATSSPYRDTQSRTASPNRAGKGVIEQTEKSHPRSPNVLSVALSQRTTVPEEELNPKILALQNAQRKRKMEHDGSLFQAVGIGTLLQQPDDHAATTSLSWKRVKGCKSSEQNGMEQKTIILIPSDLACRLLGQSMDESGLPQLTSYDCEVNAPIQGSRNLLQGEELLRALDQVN
Chain of Paired box protein Pax-6 (Homo sapiens) (P26367 whole entry, looked up): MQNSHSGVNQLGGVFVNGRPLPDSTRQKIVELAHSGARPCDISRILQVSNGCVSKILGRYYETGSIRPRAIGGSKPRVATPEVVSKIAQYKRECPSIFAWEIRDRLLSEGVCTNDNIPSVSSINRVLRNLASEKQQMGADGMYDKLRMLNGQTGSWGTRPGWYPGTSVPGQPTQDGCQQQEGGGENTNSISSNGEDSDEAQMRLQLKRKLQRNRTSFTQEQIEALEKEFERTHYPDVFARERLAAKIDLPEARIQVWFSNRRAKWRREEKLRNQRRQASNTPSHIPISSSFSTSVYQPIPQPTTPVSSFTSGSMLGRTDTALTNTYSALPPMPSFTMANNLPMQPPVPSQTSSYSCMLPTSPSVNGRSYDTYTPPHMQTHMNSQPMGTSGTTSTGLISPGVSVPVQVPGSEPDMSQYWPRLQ
Chain of Bile acid receptor (Homo sapiens) (Q96RI1 whole entry, looked up): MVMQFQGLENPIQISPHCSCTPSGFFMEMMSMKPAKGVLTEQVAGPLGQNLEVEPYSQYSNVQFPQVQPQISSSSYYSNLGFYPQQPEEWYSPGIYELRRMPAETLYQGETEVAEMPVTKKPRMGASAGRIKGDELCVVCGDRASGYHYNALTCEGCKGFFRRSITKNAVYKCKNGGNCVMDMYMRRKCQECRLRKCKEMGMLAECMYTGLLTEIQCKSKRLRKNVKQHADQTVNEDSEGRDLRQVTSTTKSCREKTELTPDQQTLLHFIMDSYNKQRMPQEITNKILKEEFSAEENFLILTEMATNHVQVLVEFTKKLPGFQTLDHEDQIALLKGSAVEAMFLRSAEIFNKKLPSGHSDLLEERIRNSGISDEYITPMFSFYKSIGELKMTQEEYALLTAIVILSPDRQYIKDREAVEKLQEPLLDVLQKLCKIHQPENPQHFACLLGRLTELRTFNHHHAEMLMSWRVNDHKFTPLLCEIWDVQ
Chain of Hepatocyte nuclear factor 6 (Homo sapiens) (Q9UBC0 whole entry, looked up): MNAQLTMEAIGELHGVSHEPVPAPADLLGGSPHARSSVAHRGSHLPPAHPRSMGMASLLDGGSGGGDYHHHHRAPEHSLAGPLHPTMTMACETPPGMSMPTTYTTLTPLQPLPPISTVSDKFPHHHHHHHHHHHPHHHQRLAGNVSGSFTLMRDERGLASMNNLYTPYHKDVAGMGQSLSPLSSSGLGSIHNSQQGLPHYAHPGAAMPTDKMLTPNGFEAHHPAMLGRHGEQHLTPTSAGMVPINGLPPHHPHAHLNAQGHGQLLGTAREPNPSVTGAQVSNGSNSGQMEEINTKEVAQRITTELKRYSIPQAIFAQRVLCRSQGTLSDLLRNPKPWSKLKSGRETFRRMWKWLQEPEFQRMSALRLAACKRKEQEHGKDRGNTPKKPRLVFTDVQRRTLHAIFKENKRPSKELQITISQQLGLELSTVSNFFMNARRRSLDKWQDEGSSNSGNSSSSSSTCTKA
Chain of Heat shock factor protein 1 (Homo sapiens) (Q00613 whole entry, looked up, the tested form may be a part): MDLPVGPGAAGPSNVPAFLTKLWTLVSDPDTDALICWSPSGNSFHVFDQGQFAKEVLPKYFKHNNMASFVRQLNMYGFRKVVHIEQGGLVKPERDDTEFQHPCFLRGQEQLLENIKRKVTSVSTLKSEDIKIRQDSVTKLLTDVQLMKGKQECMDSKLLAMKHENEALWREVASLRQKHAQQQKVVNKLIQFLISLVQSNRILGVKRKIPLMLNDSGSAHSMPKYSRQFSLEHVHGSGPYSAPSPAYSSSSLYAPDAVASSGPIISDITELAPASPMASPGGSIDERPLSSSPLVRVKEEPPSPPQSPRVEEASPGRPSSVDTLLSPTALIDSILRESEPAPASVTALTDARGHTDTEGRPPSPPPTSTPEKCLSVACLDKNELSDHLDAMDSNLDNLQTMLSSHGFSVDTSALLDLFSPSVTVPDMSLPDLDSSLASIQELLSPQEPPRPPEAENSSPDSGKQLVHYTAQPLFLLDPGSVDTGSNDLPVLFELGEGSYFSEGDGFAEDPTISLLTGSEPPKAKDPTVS
Chain of Signal transducer and activator of transcription 3 (Homo sapiens) (P40763 whole entry, looked up): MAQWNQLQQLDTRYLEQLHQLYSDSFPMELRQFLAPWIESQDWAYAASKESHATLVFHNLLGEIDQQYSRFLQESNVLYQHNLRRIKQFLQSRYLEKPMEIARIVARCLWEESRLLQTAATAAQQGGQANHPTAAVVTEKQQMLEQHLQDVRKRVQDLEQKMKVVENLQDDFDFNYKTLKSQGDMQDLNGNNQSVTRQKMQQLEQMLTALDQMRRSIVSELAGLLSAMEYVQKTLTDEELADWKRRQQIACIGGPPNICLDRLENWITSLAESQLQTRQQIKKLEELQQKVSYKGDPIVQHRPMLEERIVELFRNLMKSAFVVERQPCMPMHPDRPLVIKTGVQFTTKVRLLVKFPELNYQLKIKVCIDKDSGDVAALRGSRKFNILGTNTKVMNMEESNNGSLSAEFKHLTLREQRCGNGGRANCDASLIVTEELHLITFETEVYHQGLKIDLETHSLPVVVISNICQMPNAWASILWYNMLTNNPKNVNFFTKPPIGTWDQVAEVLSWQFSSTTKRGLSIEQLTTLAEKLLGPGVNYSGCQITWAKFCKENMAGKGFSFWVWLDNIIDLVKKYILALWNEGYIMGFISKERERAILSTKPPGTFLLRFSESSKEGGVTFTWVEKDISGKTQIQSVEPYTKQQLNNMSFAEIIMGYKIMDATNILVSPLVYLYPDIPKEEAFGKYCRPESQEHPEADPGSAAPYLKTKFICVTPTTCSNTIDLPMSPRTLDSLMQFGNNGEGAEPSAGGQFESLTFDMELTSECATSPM

By AC50 is commonly meant the concentration at which the activity in the assay is half-maximal. `Cc1c(-c2cccnc2)c2ccccc2n1CCCCC(=O)O`: the compound was classed as inactive in [1], in assay [2], in assay [3], in assay [4], in assay [5] and in assay [6]. For the same compound, the outcome in [7], in [8], in [9], in assay [10], in assay [11] and in assay [13] was inactive. Moreover, the result in [14], in assay [15], in assay [16], in assay [17] and in [18] was inactive. Moreover, the AC50 in [12] was 5.71 µM (active).
In the case of `CCNc1ccccc1`, the compound was classed as inactive in [1], in [2], in assay [3], in [4], in assay [6] and in assay [8]. Further, the outcome in [9], in assay [10], in assay [12], in assay [13], in [19] and in [14] was inactive. Further, the compound was called inactive in assay [15], in [16], in assay [17] and in [18]. The AC50 in assay [5] is 59.4 µM (active); in assay [11], 35.5 µM (active).
Turning to `CNS(=O)(=O)c1cc(C(=O)N2CCC(CCN3C4CCC3CC(n3c(C)nc5ccccc53)C4)(c3cccc(F)c3)CC2)c(Cl)cc1F` (stereo not given), the AC50 was 3.85 µM (active) in assay [1]; 8.05 µM (active) in assay [2]; 1.08 µM (active) in assay [11]; 3.63 µM (active) in [12]; 3.32 µM (active) in assay [15]; 7.52 µM (active) in assay [18]. The compound was called inactive in [3], in assay [4], in assay [5], in assay [6], in assay [7] and in assay [8]. Further, the outcome in [10], in assay [13], in assay [19], in assay [14], in assay [16] and in assay [17] was inactive.
As to `CC(=O)c1ccc2c(c1)[C@H](NC(=O)c1ccc(F)cc1)[C@@H](O)C(C)(C)O2`, the outcome in assay [20], in assay [2], in assay [3], in assay [4], in [5] and in assay [6] was inactive. Moreover, the outcome in assay [7], in [8], in assay [9], in assay [10], in assay [13] and in [19] was inactive. Further, the outcome in [14], in [15], in assay [16], in assay [17] and in [18] was inactive. The AC50 in [11] was 12.4 µM (active); in assay [12] it was 1.87 µM (active).
Regarding `COC(=O)CC(=O)OC`, the compound was classed as inactive in [20], in [2], in assay [3], in [4], in [5] and in [6]. Moreover, the compound was called inactive in [7], in [8], in assay [9], in assay [10], in assay [11] and in assay [12]. For the same compound, the compound was called inactive in [14], in assay [15], in assay [16], in assay [17] and in [18].
`CCCC(=O)OCC`: the compound was called inactive in assay [20], in assay [2], in [3], in assay [4], in [6] and in assay [7]. Besides, the result in assay [8], in [9], in assay [10], in [11], in [12] and in assay [13] was inactive. The call in assay [14], in [15], in assay [16], in assay [17] and in assay [18] was inactive. Also, in [5], the AC50 was 0.171 µM (active).
With `CCCCC(CC)COC(=O)c1ccc(C(=O)OCC(CC)CCCC)cc1` (stereo not given), the result in assay [1], in assay [2], in assay [3], in [4], in assay [5] and in assay [6] was inactive. Moreover, the compound was called inactive in assay [8], in assay [10], in [12], in [13], in assay [19] and in [14]. In addition, the compound was called inactive in [15], in assay [16], in assay [17] and in assay [18]. Further, the AC50 in assay [11] is 63 µM (active).
